# Assay outcomes (PubChem BioAssay)
# USP2a inh: qHTS Assay for Inhibitors of Ubiquitin-specific Protease USP2a Using CHOP2 as the Reporter; USP2 core, Ub-CHOP2 coupled fluorogenic reporter, 485/531; Ubiquitin carboxyl-terminal hydrolase 2 (Homo sapiens), O75604; AID 463254, 2010; 330,000 tested, 0.01% active; Potency, µM (doses to about 38.3 µM), without a hit: top-dose activity change, negative = inhibition, actives largely listed as inhibitors;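 further: plate controls were DMSO wells for no effect and full inhibition by NEM control for full effect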
#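 Cell-free coupled assay: 10nM USP2 core preincubated 30min RT with compound in Tris-HCl pH 8.0/CaCl2/CHAPS buffer, then 25nM Ub-CHOP2 and 25nM reporter substrate; fluorescence (Ex 485/Em 531) read after 60min RT, normalized to NEM inhibition, concentration-response curves fitted.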
# RGS4 inhibitor: Inhibitors of Regulator of G Protein Signaling (RGS) 4: qHTS | Regulator of G-protein signaling 4 (Homo sapiens), P49798 | Transcreener GDP fluorescence polarization, RGS4-accelerated GTP hydrolysis | Potency, µM (highest dose often 114 µM), inactives show top-dose activity change, negative = inhibition, hits mostly inhibitors | 390,000 tested, 0.039% active | AID 504845, 2011; further: on the % scale 0 is the no-effect control and ±100 the full control effect; nearly all actives have a fitted effect of over 75% in size
# Target sequence (P49798 whole entry, looked up): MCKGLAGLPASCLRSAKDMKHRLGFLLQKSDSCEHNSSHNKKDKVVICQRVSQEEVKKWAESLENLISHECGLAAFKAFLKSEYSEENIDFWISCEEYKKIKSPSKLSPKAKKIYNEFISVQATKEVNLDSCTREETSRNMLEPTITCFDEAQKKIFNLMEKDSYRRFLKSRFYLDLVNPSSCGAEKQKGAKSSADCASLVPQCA
#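 MLSMR compounds (23 nl, pin-transferred) preincubated 10 min at room temperature with a 500nM (2x) first reagent, then RGS4 at 900nM (2x) plus Transcreener GDP mix added; fluorescence polarization (620/688 nm) read before and after 90 min at 30 °C.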
# PGK inhibitor: qHTS Assay to Find Inhibitors of Phosphoglycerate Kinase. Phosphoglycerate kinase, glycosomal (Trypanosoma brucei brucei), P07378. PGK/GAPDH coupled, Kinase-Glo luminescence, 60 min. Potency, µM (highest dose often 57.5 µM), for inactives: at the highest dose activity change, negative = inhibition, actives largely listed as inhibitors. 380,000 tested, 0.043% active. AID 602233, 2012; further: on the % scale 0 is the no-effect control and ±100 the full control effect; nearly all actives have a fitted effect of over 60% in size
# Target sequence (P07378 whole entry, looked up): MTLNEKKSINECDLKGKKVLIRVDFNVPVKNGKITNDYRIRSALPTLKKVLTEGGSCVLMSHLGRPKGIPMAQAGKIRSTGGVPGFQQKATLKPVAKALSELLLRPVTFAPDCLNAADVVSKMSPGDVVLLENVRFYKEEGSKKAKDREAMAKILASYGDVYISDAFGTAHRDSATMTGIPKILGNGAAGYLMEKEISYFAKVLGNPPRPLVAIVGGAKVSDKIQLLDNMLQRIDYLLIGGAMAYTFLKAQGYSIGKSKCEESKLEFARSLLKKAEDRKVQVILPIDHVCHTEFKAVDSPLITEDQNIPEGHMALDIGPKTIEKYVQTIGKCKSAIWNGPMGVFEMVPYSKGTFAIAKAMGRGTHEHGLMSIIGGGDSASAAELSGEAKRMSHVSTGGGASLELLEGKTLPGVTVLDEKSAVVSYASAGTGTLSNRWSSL
#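 Luminescent ATP detection (Kinase-Glo Plus) follows a 60-minute room-temperature incubation, with wells lacking PGK as controls. Buffer: 100 mM TEA (pH 7.6), 5 mM MgCl2, 0.01% Tween-20. Coupling enzyme GAPDH (100 nM final) supplies unstable 1,3-BPG in-well.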
# Chronic BCR inh: qHTS Assay to Find Inhibitors of Chronic Active B-Cell Receptor Signaling. ABC-DLBCL IkBa-CBG/CBR reporter, luminescence ratio, 4 h. Potency, µM (doses to about 46.1 µM), inactives show at the highest dose activity change, negative = inhibition, hits mostly inhibitors. 340,000 tested, 0.05% active. AID 493014, 2011; active means well fitted inhibition curve with a large enough effect in the signal ratio, with a control signal flat, not every such curve was filed as active; inconclusive means small, poorly fitted or top-dose-only effect, or effect the other way, or a change in a side signal; the % refers to the signal ratio;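 further: plate controls were basal doxycycline-induced cells for no effect and cells given 10 µM MG132 for full effect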
#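 TMD8 human ABC-DLBCL cells with doxycycline-inducible IκBα–green luciferase fusion and unfused red luciferase, in 0.5% FBS medium; compounds up to 46 uM, 4 h at 37C. Green/red luminescence ratio, filter-overlap corrected, fitted to concentration-response curves.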
# Tb PFK inh-1: qHTS Assay to Find Inhibitors of T. brucei phosphofructokinase; T. brucei PFK, ADP-Glo luminescence; ATP-dependent 6-phosphofructokinase (Trypanosoma brucei brucei), O15648; 330,000 tested, 0.17% active; AID 485367, 2010; Potency, µM (series often up to 57.5 µM), for inactives: at the highest dose activity, negative = inhibition, actives largely listed as inhibitors;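 further: 0% = uninhibited 1x PFK enzyme wells and -100% = no-enzyme wells; nearly all actives have a fitted effect of over 60% in size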
#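 1.25 nM PFK with 0.5 mM F6P and 0.1 mM ATP in 0.1 M TEA pH 8.0, 5 mM MgCl2, incubated 45 min at room temperature; ADP measured by ADP-Glo luminescence; compounds titrated up to 57 uM.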
# TbPFK ATP: Tb PFK orthogonal confirmatory assay using ATP depletion (Kinase-Glo Plus) as an alternative measure of Tb PFK activity: Hit Validation | shares compounds with Tb PFK inh-1 | Tb PFK enzyme, ATP depletion, Kinase-Glo Plus luminescence | Potency, µM (doses to about 57.5 µM), for inactives: at the top dose inhibition | 1,100 tested, 47% active; calls by dose curve; further: nearly all actives have a fitted effect of over 60% in size
# Tb PFK inh-2: Inhibitors of T. brucei phosphofructokinase: Hit Validation; shares compounds with Tb PFK inh-1; AID 504637, 2011; purified T. brucei PFK, ADP-Glo luminescence, 45 min; Potency, µM (top dose mostly 57.5 µM), inactives show at the top dose activity change, negative = inhibition, usual class: inhibitors; 1,100 tested, 41% active;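 further: plate controls were full PFK enzyme control for no effect and no enzyme control for full effect; nearly all actives have a fitted effect of over 60% in size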
# Numbers without * were called inactive; i = inactive; ? = inconclusive; . = no result shown; [ ] = dose if it differs, or a comment. Most compounds without a hit are left out; they make up all but 0.25% or so of the library. Unless noted, the call rests on the fitted dose curve; in most records, active means well fitted curve in the direction sought with a large enough effect; inconclusive means small, poorly fitted or top-dose-only effect, or another doubt; inactive means no such curve, though single readings can be large; an effect the other way counts as inactive or inconclusive. Potency means the concentration at half of the fitted maximal effect.
SMILES,USP2a inh,RGS4 inhibitor,PGK inhibitor,Chronic BCR inh,Tb PFK inh-1,TbPFK ATP,Tb PFK inh-2
Cc1ccc(C(=O)N2c3ccc(C)cc3C(C)(c3ccccc3)CC2(C)C)cc1 (stereo not drawn),.,-3%,6%,.,.,.,.
O=[N+]([O-])c1ccc(NC(=S)NCCc2ccc(F)cc2)cc1,7%,-35%,-5%,?,-19%,.,.
Cc1ccccc1OCc1nnc(SCC(=O)NCc2ccco2)n1C,-2%,-22%,-2%,-5%,-12%,.,.
O=C(COC(=O)Cc1ccc(F)cc1)Nc1ccc2[nH]c(=O)[nH]c2c1,0%,-20%,i,0%,?,?,?
O=C(C[n+]1ccc(Cc2ccccc2)cc1)Nc1ccc([N+](=O)[O-])cc1Cl,-1%,-6%[56.9 µM],-1%,-1%,-2%,.,.
COc1ccc(SCC(Cc2ccccc2)N2CCN(CCc3ccccc3)CCC2=O)cc1 (stereo not drawn),.,-12%,.,.,.,.,.
Cc1ccc(Cn2c(N)nc3ccccc32)cc1,1%,-18%,-6%,3%,0%,.,.
Cc1ccc(C(=O)NCC(=O)OCC(=O)Nc2ccc3[nH]c(=O)[nH]c3c2)cc1,2%,-13%,-9%,-1%,?,?,?
Cc1ccc(NC(=O)CN(C)C(=O)c2cccc(-n3cccc3)c2)cc1,1%,-8%,?,-1%,?,?,?
COc1ccc(NC(=O)C(=O)NNC(=O)c2cccs2)cc1,2%,8%,-2%,?,?,-28%,?
COc1ccc(NC(=O)C(=O)NNC(=O)c2cccs2)c(OC)c1,1%,3%,0%,0%,25%,.,.
c1cc(SSc2ccncc2)ccn1,9%,-94%,-5%,?,24µM*,17µM*,?
CCCCCc1nnc(NC(=O)Cc2cccs2)s1,3%,-34%,?,?,?,?,?
Cc1ccc(NC(=O)Cn2nc([N+](=O)[O-])c(Br)c2C)cc1C,2%,-27%,i,-1%,?,.,.
CCOC(=O)c1c(NC(=O)COC(=O)c2ccc(NC(=O)CC#N)cc2)sc(C(=O)NC)c1C,3%,-23%,-8%,0%,0.85µM*,6µM*,6.7µM*
CC(=O)OCC(NC(=O)C(COCc1ccccc1)NC(=O)OC(C)(C)C)C1OC(n2ccc(=O)[nH]c2=O)C(OC(C)=O)C1OC(C)=O (stereo not drawn),.,-1%,.,.,.,.,.
O=S(=O)(c1nccs1)N1CCN(c2nc(-c3cccs3)nc3ccccc23)CC1,.,-9%,.,.,.,.,.
C/C=C/C=C/C(=O)N1CC2(CC(c3cccc(NC(=O)CCCCC)c3)=NO2)C[C@H]1C(N)=O (stereo partly drawn),8%,?,2%,0%,?,?,?
O=C(O)C1C2C=CC(C2)C1C(=O)Nc1ccc(Cl)c(Cl)c1 (stereo not drawn),-1%,-10%,-3%,?,21µM*,18%,-13%
Cc1ccc(-c2[nH]ncc2CNCc2ccccc2)cc1,.,4%,.,.,.,.,.
CC(=O)Nc1ccc(C=NNC(=O)c2ccc(NS(=O)(=O)c3cccs3)cc2)cc1,2%,-44%,-11%,?,-8%,.,.
O=c1[nH]c2ccsc2c(=O)n1-c1ccc(F)cc1,4%,9%,0%,-25%,?,.,.
Cc1cc2c(N)cccc2nn1,0%,-44%,-1%,14%,7.6µM*,6%,-2%
Cc1cc(C)cc(N2CCn3c2nc2c3c(=O)n(CCc3ccccc3)c(=O)n2C)c1,.,8%,i,.,.,.,.
CNc1cccccc1=S,?,?,-7%,2%,12µM*,?,?
SMILES,USP2a inh,RGS4 inhibitor,PGK inhibitor,Chronic BCR inh,Tb PFK inh-1,TbPFK ATP,Tb PFK inh-2
CCOC(=O)c1c(-c2ccc(OC)cc2)csc1/N=C/C1C(=O)CCCC1=O,-1%,-50%,-7%,9%,?,1%,-1%
COc1cc(C)c(NC(=O)C(=S)NCCc2ccccc2)cc1C,0%,?,-9%,0%,?,24µM*,?
Cc1cc(C)c2nc(N3CCCC(C(=O)NCc4ccccc4F)C3)sc2c1 (stereo not drawn),.,7%,i,.,.,.,.
O=C(COc1ccc(F)cc1Cl)Nc1ccc(S(=O)(=O)Nc2nccs2)cc1,3%,-2%,-9%,?,1.2µM*,0.95µM*,1.1µM*
COc1ccc(N(Cc2ccccc2)C(=O)c2nc(S(C)(=O)=O)ncc2Cl)cc1,.,?,0%,.,.,.,.
Oc1cc2c(cc1O)C(c1ccccc1)CNCC2 (stereo not drawn),.,14%[56.9 µM],i,.,.,.,.
O=[N+]([O-])c1ccccc1/C=N\Nc1nccs1,1%,-12%,-11%,7%,2%,.,.
COc1ccccc1OCc1nnc(SCC(=O)NCc2ccco2)n1Cc1ccco1,1%,-54%,?,-1%,?,7.6µM*,7.6µM*
CCOC(=O)C1=C(CS(=O)(=O)c2ccc(C)cc2)NC(=O)NC1c1ccc(C(C)C)cc1 (stereo not drawn),.,-3%,-1%,.,.,.,.
N=c1ccn(Cc2ccc(Cl)cc2Cl)cc1,2%,31%,i,-4%,-6%,.,.
O=C(COC(=O)c1ccccc1OC(F)F)Nc1ccc2[nH]c(=O)[nH]c2c1,-3%,-11%,-5%,?,?,?,?
c1ccc(Sc2ccncc2)cc1,.,.,-9%,.,.,.,.
O=C1C2CC=C(Cl)CC2C(=O)N1CCN1CCOCC1 (stereo not drawn),1%,16%,-2%,0%,-1%,.,.
CC1(C)OC(=O)C(=Cc2ccc(-c3ccc(S(N)(=O)=O)cc3)o2)C(=O)O1,-1%,?,-9%,?,?,7%,?
O=c1c2ccccc2sn1-c1nccs1,0%,-131%,-5%,-6%,8.5µM*,?,?
COc1ccc(NC(=O)CNc2cccc(C#N)c2)cc1Cl,2%,-3%,0%,?,?,?,?
